# Measurements published in PubChem BioAssay.
# The list shows a part of the results. The source made the active and inactive calls. Unless noted, the rule behind the calls is not given here.
# Legend:
# [1] = Brca1-Bard1 BiLC signal decrease – luminescence, single concentration, counter-screen for Mdm2/MdmX interaction inhibitor project, confirmation (AID 504668); conditions: Brca1/Bard1 bimolecular luciferase complementation counterscreen, at 8 µM, stronger effect = higher value
# [2] = lowers stimulated NF-kB luciferase signal in Jurkat – cell-based, luminescence, single concentration, T-cell NF-kB inhibitor project, confirmation (AID 435020;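 active = inhibition reaching about 45% at 4 µM in either replicate, limit read from the data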;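 note: plate controls were PMA/ionomycin stimulated DMSO wells for no effect and unstimulated DMSO wells for full effect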); conditions: PMA/ionomycin-induced, 16 h, at 4 µM, stronger effect = higher value
# [3] = biological target: Protein Mdm4 (Homo sapiens) + E3 ubiquitin-protein ligase Mdm2 (Homo sapiens) (UniProt O15151+Q00987); experiment: human Mdm2/MdmX binding disruption – cell-based, luminescence, single concentration, set 2, confirmation (AID 504601;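 active = mean inhibition of the luminescence signal across two replicates at or above 26 percent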); conditions: SaOS-2 split-luciferase Mdm2/MdmX complementation, at 8 µM, stronger effect = higher value
# Protein Mdm4 (Homo sapiens) + E3 ubiquitin-protein ligase Mdm2 (Homo sapiens), sequence (O15151 whole entry, looked up): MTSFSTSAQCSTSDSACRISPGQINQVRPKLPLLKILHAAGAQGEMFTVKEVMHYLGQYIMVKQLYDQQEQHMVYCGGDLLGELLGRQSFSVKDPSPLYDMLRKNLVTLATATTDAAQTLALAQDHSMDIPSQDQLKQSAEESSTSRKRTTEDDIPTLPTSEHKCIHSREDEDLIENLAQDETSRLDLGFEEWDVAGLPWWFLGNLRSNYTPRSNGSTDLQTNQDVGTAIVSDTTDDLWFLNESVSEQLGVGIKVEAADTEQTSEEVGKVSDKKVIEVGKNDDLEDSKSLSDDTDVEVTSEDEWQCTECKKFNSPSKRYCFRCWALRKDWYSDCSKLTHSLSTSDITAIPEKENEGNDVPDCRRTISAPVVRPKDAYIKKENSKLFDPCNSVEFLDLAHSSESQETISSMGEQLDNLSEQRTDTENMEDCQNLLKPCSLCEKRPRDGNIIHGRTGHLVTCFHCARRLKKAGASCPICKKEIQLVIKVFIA
# Protein Mdm4 (Homo sapiens) + E3 ubiquitin-protein ligase Mdm2 (Homo sapiens), sequence (Q00987 whole entry, looked up): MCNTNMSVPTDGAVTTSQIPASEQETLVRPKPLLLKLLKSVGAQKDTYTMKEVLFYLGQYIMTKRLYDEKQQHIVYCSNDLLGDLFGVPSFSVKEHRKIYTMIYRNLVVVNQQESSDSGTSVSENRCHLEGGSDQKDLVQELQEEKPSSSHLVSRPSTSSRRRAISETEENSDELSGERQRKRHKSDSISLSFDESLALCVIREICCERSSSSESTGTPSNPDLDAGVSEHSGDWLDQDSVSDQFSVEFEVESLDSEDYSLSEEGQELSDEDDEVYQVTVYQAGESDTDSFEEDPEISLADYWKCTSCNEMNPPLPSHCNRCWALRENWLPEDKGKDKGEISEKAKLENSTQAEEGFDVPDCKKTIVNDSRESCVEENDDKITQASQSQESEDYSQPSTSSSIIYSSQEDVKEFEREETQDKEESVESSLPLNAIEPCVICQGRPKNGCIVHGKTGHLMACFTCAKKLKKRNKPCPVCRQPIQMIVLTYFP
# [4] = apoptosome-driven caspase-3 activation blockers – biochemical, fluorescence, DEVD-Rh110, 20 µM, confirmation (AID 504614;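 active = mean inhibition of at least 40% at 20 µM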;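 note: plate controls were DMSO wells for no effect and DEVD-CHO caspase inhibitor control wells for full effect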); conditions: reconstituted apoptosome, caspase-3 DEVD-Rh110 fluorescence; at 20 µM; stronger effect = higher value
# [5] = detection-step artefacts after completed caspase reaction – biochemical, fluorescence, Rh110, 20 µM, artefact control for Apaf-1 inhibitor project, confirmation (AID 504615;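 active = signal rise of 40% or more at 20 µM, treated as a fluorescence artifact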); conditions: quenched caspase reaction, at 20 µM, stronger effect = higher value
# [6] = HIF-2a driven luciferase blockers, single dose – luminescence, 786-0 RCC cells, confirmation (AID 651580;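 active = mean inhibition across four replicates of at least 40 percent at the single tested concentration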); conditions: HIF-2a luciferase reporter luminescence, overnight, at 18.8 µM, stronger effect = higher value
# [7] = HIF-1a luciferase reporter signal reduction – MiaPaCa-2 cells, single concentration, counter-screen for HIF-2a inhibitor project, confirmation (AID 651589;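 active = mean inhibition of the reporter signal across four replicates at the single tested dose of 50% or more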); conditions: MiaPaCa-2 HIF-1a luciferase reporter, desferoxamine, overnight; at 18.8 µM; stronger effect = higher value
# [8] = biological target: Tumor necrosis factor receptor superfamily member 10B (Homo sapiens) (UniProt O14763); experiment: viability loss of caspase-8 NB7 cells with TRAIL – with/without TRAIL, luminescence panel, confirmation (AID 651596; in the data active = activity above about 50%); conditions: NB7 neuroblastoma + caspase-8, TRAIL sensitization, NB7 Caspase-8, with TRAIL, mean of runs, at 10 µM, stronger effect = higher value
# Tumor necrosis factor receptor superfamily member 10B (Homo sapiens), sequence (O14763 whole entry, looked up): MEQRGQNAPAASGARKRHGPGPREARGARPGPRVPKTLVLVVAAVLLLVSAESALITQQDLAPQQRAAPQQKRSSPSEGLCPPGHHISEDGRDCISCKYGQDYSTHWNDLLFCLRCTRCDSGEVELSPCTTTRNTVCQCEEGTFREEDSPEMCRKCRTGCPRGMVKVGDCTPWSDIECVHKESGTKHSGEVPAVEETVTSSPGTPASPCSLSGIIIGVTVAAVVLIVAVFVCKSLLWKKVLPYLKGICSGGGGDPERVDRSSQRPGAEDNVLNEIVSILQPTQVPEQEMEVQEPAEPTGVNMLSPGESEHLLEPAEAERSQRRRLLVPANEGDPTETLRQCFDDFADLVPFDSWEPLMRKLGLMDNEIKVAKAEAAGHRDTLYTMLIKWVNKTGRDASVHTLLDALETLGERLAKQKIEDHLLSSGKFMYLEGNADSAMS
# [9] = as above; conditions: NB7 neuroblastoma + caspase-8, without TRAIL, NB7 Caspase-8, without TRAIL, mean of runs, at 10 µM
# [10] = PPC-1 cell viability loss – ATP content luminescence, cytotoxicity control for TRAIL apoptosis potentiator project, confirmation (AID 1447;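 active = reconfirmed compounds whose average cytotoxicity reaches 50% or more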;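 note: 0% = DMSO-treated cells and 100% = wells holding medium but no cells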); conditions: PPC-1 viability, ATPlite luminescence, overnight; at 5 µM; stronger effect = higher value
# [11] = inhibition of PEG-3 promoter luciferase signal – cell-based, HeLa, luciferase reporter, single concentration, confirmation (AID 602417;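 active = at 20 µM dose, 40% or more inhibition averaged across four replicates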); conditions: HeLa PEG-Prom luciferase reporter, luminescence, overnight; at 20 µM; stronger effect = higher value
# PEG-3 [12] = biological target: PEG-3 (UniProt Q6IN02); experiment: inhibition of PEG-3 promoter-driven reporter – cell-based, HeLa, luciferase, CREF/GAPDH counter-screen panel, dose response (AID 624167); conditions: HeLa PEG-Prom luciferase reporter, overnight, CREF/GAPDH counter-screens; run 1, dose range 1, at 100 µM (top of the series)
# PEG-3, sequence (Q6IN02 whole entry, looked up): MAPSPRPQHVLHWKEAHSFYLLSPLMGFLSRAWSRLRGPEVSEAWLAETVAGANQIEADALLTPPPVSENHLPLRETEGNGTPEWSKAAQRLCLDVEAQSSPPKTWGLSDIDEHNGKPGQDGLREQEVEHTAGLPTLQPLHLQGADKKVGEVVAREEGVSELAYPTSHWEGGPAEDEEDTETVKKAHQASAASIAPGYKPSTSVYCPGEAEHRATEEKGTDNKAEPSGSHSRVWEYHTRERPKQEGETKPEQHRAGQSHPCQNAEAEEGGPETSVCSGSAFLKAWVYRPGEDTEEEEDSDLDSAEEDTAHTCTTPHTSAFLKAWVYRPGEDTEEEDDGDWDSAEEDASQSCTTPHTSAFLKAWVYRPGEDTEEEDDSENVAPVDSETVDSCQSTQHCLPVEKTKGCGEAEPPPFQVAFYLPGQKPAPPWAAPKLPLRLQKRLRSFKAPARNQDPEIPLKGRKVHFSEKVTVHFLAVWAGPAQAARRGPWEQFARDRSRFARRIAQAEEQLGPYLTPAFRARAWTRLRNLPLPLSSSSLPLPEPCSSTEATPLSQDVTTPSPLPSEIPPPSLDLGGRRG
# PEG-3 [13] = biological target: PEG-3 (UniProt Q6IN02); experiment: as above; conditions: HeLa PEG-Prom luciferase reporter, overnight, CREF/GAPDH counter-screens; run 2, dose range 1, at 100 µM (top of the series)
# [14] = biological target: Sentrin-specific protease 8 (Homo sapiens) (UniProt Q96LD8); experiment: human SENP8 peptidase blockers, hit retest – biochemical, luminescence, single concentration, confirmation (AID 488912;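 active = mean inhibition across replicates above about 50%, limit read from the data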); conditions: Recombinant SENP8, Z-RLRGG-aminoluciferin luminescence, 60 min; at 12.5 µM; stronger effect = higher value
# Sentrin-specific protease 8 (Homo sapiens), sequence (Q96LD8 whole entry, looked up, the tested form may be a part): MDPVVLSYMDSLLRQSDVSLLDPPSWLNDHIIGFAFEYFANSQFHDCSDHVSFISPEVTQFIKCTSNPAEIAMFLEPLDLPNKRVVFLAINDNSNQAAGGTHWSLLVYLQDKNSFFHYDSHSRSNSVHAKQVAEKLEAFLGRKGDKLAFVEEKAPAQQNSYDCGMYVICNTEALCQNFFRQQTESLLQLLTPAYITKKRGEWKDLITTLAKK
# [15] = biological target: Sentrin-specific protease 6 (Homo sapiens) (UniProt Q9GZR1); experiment: inhibition of human SENP6 catalytic domain – biochemical, luminescence, single concentration, confirmation (AID 488915;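 active = mean inhibition above about 50% in the one-dose retest, limit read from the data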); conditions: recombinant SENP6, Z-RLRGG-aminoluciferin luminescence; at 12.5 µM; stronger effect = higher value
# Sentrin-specific protease 6 (Homo sapiens), sequence (Q9GZR1 628-1112 limits assumed): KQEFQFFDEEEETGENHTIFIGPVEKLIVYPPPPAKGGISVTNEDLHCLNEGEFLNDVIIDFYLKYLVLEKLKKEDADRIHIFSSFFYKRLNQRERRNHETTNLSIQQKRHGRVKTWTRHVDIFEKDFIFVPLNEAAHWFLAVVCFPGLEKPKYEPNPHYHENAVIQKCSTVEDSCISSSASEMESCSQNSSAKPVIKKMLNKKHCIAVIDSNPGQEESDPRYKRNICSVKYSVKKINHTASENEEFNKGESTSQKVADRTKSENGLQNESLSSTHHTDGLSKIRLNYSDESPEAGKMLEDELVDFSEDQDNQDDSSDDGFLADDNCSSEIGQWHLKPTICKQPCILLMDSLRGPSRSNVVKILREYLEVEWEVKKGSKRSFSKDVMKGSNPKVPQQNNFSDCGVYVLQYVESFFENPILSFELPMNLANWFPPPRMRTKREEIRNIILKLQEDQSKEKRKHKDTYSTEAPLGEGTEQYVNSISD
# [16] = biological target: Sentrin-specific protease 7 (Homo sapiens) (UniProt Q9BQF6); experiment: human SENP7 peptidase blockers, hit retest – biochemical, luminescence, single concentration, confirmation (AID 488917;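 active = mean inhibition above about 50% in the one-dose retest, limit read from the data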); conditions: recombinant SENP7, Z-RLRGG-aminoluciferin luminescence, 40 min; at 12.5 µM; stronger effect = higher value
# Sentrin-specific protease 7 (Homo sapiens), sequence (Q9BQF6 706-1050 limits assumed): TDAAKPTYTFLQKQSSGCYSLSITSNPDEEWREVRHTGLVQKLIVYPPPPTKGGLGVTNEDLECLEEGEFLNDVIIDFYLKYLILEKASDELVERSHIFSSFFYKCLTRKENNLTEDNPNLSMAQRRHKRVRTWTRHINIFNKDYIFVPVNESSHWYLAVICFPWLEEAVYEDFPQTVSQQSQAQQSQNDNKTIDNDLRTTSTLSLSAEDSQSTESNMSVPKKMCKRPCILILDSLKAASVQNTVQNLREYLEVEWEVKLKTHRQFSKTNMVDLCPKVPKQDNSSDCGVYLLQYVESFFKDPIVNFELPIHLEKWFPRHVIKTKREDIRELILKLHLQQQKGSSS
# Caspase-3 (Homo sapiens) = Caspase-3 (Homo sapiens) (UniProt P42574); experiment: human caspase-3 activity blockade, out-of-family – biochemical, single concentration, selectivity assay for SENP inhibitor project, confirmation (AID 488918;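 active = mean inhibition above about 50%, limit read from the data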;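 note: plate controls were enzyme with DMSO for no effect and wells without caspase-3 for full effect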); conditions: purified caspase-3, Z-DEVD-aminoluciferin luminescence, 60 min; at 12.5 µM; stronger effect = higher value
# Caspase-3 (Homo sapiens), sequence (P42574 28-227 limits assumed): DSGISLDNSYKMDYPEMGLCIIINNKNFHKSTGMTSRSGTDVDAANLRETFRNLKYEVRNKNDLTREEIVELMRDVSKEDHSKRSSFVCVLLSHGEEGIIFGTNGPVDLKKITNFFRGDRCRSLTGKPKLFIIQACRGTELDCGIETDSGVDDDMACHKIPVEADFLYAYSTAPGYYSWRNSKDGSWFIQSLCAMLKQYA
# [17] = Ultra-Glo luciferase signal interference – biochemical, single concentration, SENP8 reaction pre-completed, artefact control for SENP inhibitor project, confirmation (AID 488919;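 active = mean inhibition above about 50% when retested at one dose, limit read from the data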;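 note: plate controls were DMSO wells with completed reaction for no effect and substrate without enzyme for full effect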); conditions: Pre-incubated SENP8/Z-RLRGG-aminoluciferin, luciferase luminescence interference; at 12.5 µM; stronger effect = higher value
# [18] = fluorescence interference of Apaf-1 inhibitor hits, dose response, artefact control for Apaf-1 inhibitor project (AID 588538); conditions: fluorescence interference counterscreen, Apaf-1 assay format
# [19] = PERK-eIF2a-CHOP pathway stimulators, retested – cell-based, CHO-CHOP luciferase reporter, single concentration, confirmation (AID 463112; in the data active = activation above about 33%;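 note: 0% = DMSO wells and 100% = tunicamycin 10 µg/mL wells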); conditions: CHO-CHOP cells, CHOP-luciferase reporter luminescence; at 10 µM; stronger effect = higher value; percent of tunicamycin response, DMSO as zero
# [20] = NF-kB reporter suppression in CF airway cells – cell-based, GFP fluorescence, single concentration, confirmation (AID 602472; in the data active = inhibition above about 40%;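 note: stimulus PAF is a Pseudomonas aeruginosa filtrate and not platelet activating factor; plate controls were DMSO wells with stimulus for no effect and unstimulated DMSO wells for full effect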); conditions: KKLEB CF airway cells, PAF-induced NF-kB-GFP fluorescence, overnight; at 5 µM; stronger effect = higher value
# Rat fibroblasts (CREF) [21] = experiment: inhibition of PEG-3 promoter-driven reporter – cell-based, HeLa, luciferase, CREF/GAPDH counter-screen panel, dose response (AID 624167); conditions: CREF/GAPDH counter-screens; run 1, dose range 1, at 100 µM (top of the series)
# Rat fibroblasts (CREF) [22] = experiment: as above; conditions: CREF/GAPDH counter-screens; run 2, dose range 1, at 100 µM (top of the series)
# [23] = biological target: Tumor necrosis factor receptor superfamily member 10B (Homo sapiens) (UniProt O14763); experiment: compound enhancement of TRAIL-induced cell killing – NB7 cells plus caspase-8, luminescence, panel, dose response (AID 652002); conditions: NB7 neuroblastoma +caspase-8, TRAIL sensitization, luminescence viability, NB7+Caspase-8, with TRAIL, run 1; at 12.5 µM (top of the series)
# [24] = biological target: Tumor necrosis factor receptor superfamily member 10B (Homo sapiens) (UniProt O14763); experiment: as above; conditions: NB7 neuroblastoma +caspase-8, TRAIL sensitization, luminescence viability, NB7+Caspase-8, with TRAIL, run 2; at 12.5 µM (top of the series)
# [25] = as above; conditions: NB7 neuroblastoma +caspase-8, no TRAIL, compound-alone cytotoxicity counter-screen, luminescence viability, NB7+Caspase-8, run 1; at 12.5 µM (top of the series)
# [26] = as above; conditions: NB7 neuroblastoma +caspase-8, no TRAIL, compound-alone cytotoxicity counter-screen, luminescence viability, NB7+Caspase-8, run 2; at 12.5 µM (top of the series)
smiles,measurement,setting,value
c1ccc2c(N3CCNCC3)nsc2c1,inhibition,[1],29.6% (active)
Brc1ccc2c(c1)C(OC1CN3CCC1CC3)c1ccccc1CS2 (stereo not given),inhibition,[1],33.8% (active)
CCCCCCCCCCCCn1ccc(=N)cc1,inhibition,[2],80.3% (active)
same,inhibition,[3],103% (active)
same,inhibition,[4],32% (inactive)
same,activation (fluorescence interference),[5],3.55% (inactive)
same,inhibition,[6],64% (active)
same,inhibition,[7],106% (active)
same,activity,[8],92.9%
same,activity,[9],80%
CN(C)c1ccc(-[n+]2c(-c3ccccc3)cc(-c3ccccc3)cc2-c2ccccc2)cc1,inhibition,[1],23.3% (active)
N#CC(C#N)=NNc1ccc(-n2ccc(C(F)(F)F)n2)cc1,inhibition,[1],31.2% (active)
CCOc1ccc(-c2cc(C)[n+](CCN(CC)CC)c(-c3ccc(OCC)cc3)c2)cc1,inhibition,[2],21.7% (inactive)
same,activity,[8],62.5%
same,activity,[9],59.2%
Cc1cccc(-n2c(O)c(/C=C3/C(c4ccccc4)=Nc4ccccc43)c(=O)[nH]c2=O)c1,inhibition,[1],35.8% (active)
C/C=C(\C)C(=O)OC1C(C)=C2C(C1OC(=O)CCCCC)C(C)(OC(C)=O)CC(OC(=O)CCC)C1(O)C2OC(=O)C1(C)O (stereo not given),inhibition,[1],24.1% (active)
C[C@@H]1O[C@@H](O[C@H]2C[C@@H](O)[C@]3(CO)[C@@H]4C(CC[C@]3(O)C2)[C@@]2(O)CC[C@H](C3COC(=O)C3)[C@@]2(C)C[C@H]4O)[C@H](O)[C@H](O)[C@H]1O (stereo not given in full),inhibition,[1],24.4% (active)
COc1ccc2c(c1)/C(=C/c1cnc[nH]1)C(=O)N2,inhibition,[1],32.2% (active)
COc1cc2c3cc1Oc1c(OC)c(OC)cc4c1[C@H](Cc1ccc(cc1)Oc1cc(ccc1O)C[C@H]3N(C)CC2)N(C)CC4,inhibition,[1],29.8% (active)
COc1cc2c(cc1OC)-c1c(OC)c(OC)c(OC)c3ccnc(c13)C2=O,inhibition,[1],23.6% (active)
CCc1nc2ccccc2c(=O)n1-c1cccc(OC)c1,cytotoxicity,[10],-11.4% (inactive)
O=Cc1cn(Cc2ccc(F)cc2Cl)c2ccccc12,inhibition,[1],35.1% (active)
CC(Cc1ccccc1)NCCC(c1ccccc1)c1ccccc1 (stereo not given),inhibition,[4],12.8% (inactive)
same,activation (fluorescence interference),[5],7.45% (inactive)
same,inhibition,[11],87.6% (active)
same,inhibition,PEG-3 [12],98%
same,inhibition,PEG-3 [13],98.9%
CCOc1ccc(-c2cc(C)[n+](CCc3ccc(OC)c(OC)c3)c(-c3ccc(OCC)cc3)c2)cc1,inhibition,[1],35.8% (active)
Clc1ccc(C(c2ccc(Cl)cc2)n2cc[n+](CC(OCc3ccc(Cl)cc3Cl)c3ccc(Cl)cc3Cl)c2)cc1 (stereo not given),inhibition,[1],28.6% (active)
CCn1nc(-c2ccccc2)nc2c(=O)n(C)c(=O)nc1-2,inhibition,[1],23.3% (active)
COc1cc2c3c(c1OC)Oc1ccc(cc1)C[C@H]1c4c(cc(OC)c(OC)c4Oc4ccc(cc4)C[C@@H]3N(C)CC2)CCN1C,inhibition,[1],35.2% (active)
C/C(=N/O)c1ccc2ccc3ccccc3c2c1,inhibition,[14],64.6% (active)
same,inhibition,[15],61.5% (active)
same,inhibition,[16],79.5% (active)
same,inhibition,Caspase-3 (Homo sapiens),19.2% (inactive)
same,inhibition,[17],30.7% (inactive)
CNCC(O)c1cc(F)c(OCc2ccccc2)c(OCc2ccccc2)c1F (stereo not given),inhibition,[4],12.9% (inactive)
same,activation (fluorescence interference),[5],12.9% (inactive)
CCOC(=O)c1ccc(-[n+]2c(-c3ccccc3)cc(-c3ccccc3)cc2-c2ccccc2)cc1,inhibition,[1],23.6% (active)
CCn1nc(/C=C/c2ccccc2)nc2c(=O)n(C)c(=O)nc1-2,inhibition,[1],24.6% (active)
C[C@]12CC[C@H](O)C[C@H]1CC[C@@H]1C2CC[C@]2(C)[C@@H](C3=CC(=O)OC3)[C@@H](O)C[C@]12O (stereo not given in full),inhibition,[2],-17.1% (inactive)
Cc1cc2ccccn2c1C(C[N+](=O)[O-])c1c(F)cccc1Cl (stereo not given),inhibition,[2],6.25% (inactive)
same,inhibition,[3],33% (active)
same,inhibition,[1],29.6% (active)
CCOc1cccc(CNCCc2c(C)[nH]c3ccc(OC(F)(F)F)cc23)c1O,inhibition,[1],29.9% (active)
COc1cccc(-c2nc3ccc(N4CCN(C)CC4)cc3[nH]2)c1,cytotoxicity,[10],82.3% (active)
same,inhibition,[14],74.8% (active)
same,inhibition,[15],67.2% (active)
same,inhibition,[16],88.2% (active)
same,inhibition,Caspase-3 (Homo sapiens),87% (active)
same,inhibition,[17],25.4% (inactive)
same,activity,[8],90.4%
same,activity,[9],87.8%
Fc1ccc(C(OCCN2CCN(CCCc3ccccc3)CC2)c2ccc(F)cc2)cc1,inhibition,[1],30.4% (active)
CCOC(=O)c1c(N)n(Cc2ccccc2)c2nc3ccccc3nc12,inhibition,[4],12.5% (inactive)
same,activation (fluorescence interference),[5],5.83% (inactive)
Cc1cc(O)c2c(c1)C(=O)C13C(=C2O)C(=O)[C@H]2[C@@H](O)[C@@H]1[C@H]1[C@H](O)[C@@H]3C(=O)C3=C(O)c4c(O)cc(C)cc4C(=O)C312 (stereo not given in full),inhibition,[1],29.6% (active)
CCCCCn1c(=O)c(C(=O)Nc2c(C)n(C)n(-c3ccccc3)c2=O)c(O)c2ccccc21,inhibition,[4],42.9% (active)
same,activation (fluorescence interference),[5],-2.75% (inactive)
same,IC50,[18],> 100 µM (inactive)
CC(C)c1oc(=O)cc2c1[C@@H](O)[C@H]1OC(=O)[C@@]3(C)C[C@@H](O)[C@@H](O)[C@@]2(C)C13 (stereo not given in full),inhibition,[1],29.6% (active)
O=C1NC(=O)N(CCc2ccc(F)cc2)C(=O)/C1=C/C=C/c1ccccc1,activation,[19],90.1% (active)
CC1(C)Cc2c(C#N)c(N3CCNCC3)nc(-c3ccco3)c2CS1,inhibition,[11],68.9% (active)
CC(=CCOc1ccc2ccc(=O)oc2c1)C1=CC(=O)C(C)(C)O1,inhibition,[20],-46% (inactive)
same,inhibition,[6],44.2% (active)
same,inhibition,[7],90.3% (active)
COc1ccc(-n2nnnc2C(c2cccc3ccccc23)N2CCC(n3c(=O)[nH]c4ccccc43)CC2)cc1 (stereo not given),inhibition,[20],14.7% (inactive)
O=C(CSC1c2ccccc2-c2ccccc21)N/N=C/c1ccccc1O,inhibition,Rat fibroblasts (CREF) [21],64.9%
same,inhibition,Rat fibroblasts (CREF) [22],74.1%
CCOC(=O)c1cccc(-[n+]2c(-c3ccccc3)cc(-c3ccccc3)cc2-c2ccccc2)c1,"activity, % sensitization",[23],6.7%
same,"activity, % sensitization",[24],9.91%
same,"activity, % sensitization",[25],9.79%
same,"activity, % sensitization",[26],5.11%
CCN(CC)C(=O)Cn1cc(/C=C2\C(=O)NC(=O)N(c3ccccc3F)C2=O)c2ccccc21,inhibition,PEG-3 [12],102%
same,inhibition,PEG-3 [13],98.9%
Cc1ccccc1CN1Cc2cnnn2-c2ccccc2C1C#N (stereo not given),inhibition,PEG-3 [12],99.2%
same,inhibition,PEG-3 [13],98.3%
same,activity,[8],37.7%
same,activity,[9],78.2%
